Assay [1] is described as follows: P-glycoprotein substrates identified in KB-8-5-11 adenocarcinoma cell line, qHTS therapeutic library screen (AID 1346987). Also: nearly all actives have a fitted effect of over 65% in size. As to activity change, negative = cytotoxicity: % is scaled to controls: 0 for no effect and ±100 for the full control effect. The method in brief:
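P-gp-mediated resistance screen: KB-8-5-11 cells treated 72 h with compounds in dose-response. CellTiter-Glo viability.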

In assay [2] the test system is Zika virus NS2B-NS3 protease (unlinked complex). The assay can be described thus: Primary screen GU Rhodamine qHTS for Zika virus inhibitors: Unlinked NS2B-NS3 protease assay (AID 1347159). Also: % is scaled to controls: 0 for no effect and ±100 for the full control effect; nearly all actives have a fitted effect of over 60% in size. In a few lines: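 Noncovalent NS2B hydrophilic domain/NS3 protease complex (25 nM final) in 10 mM Tris-HCl pH 8.0, 0.01% Tween 20, preincubated 15 min with compounds (up to 114 microM), then 1.5 microM Rhodamine110 substrate. Fluorescence change over 15 min fitted to 4-parameter Hill.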
In general terms: Quantitative high-throughput screening tests each substance at several concentrations.

Assay [3] is described as follows: Primary qHTS for inhibitors of nuclear receptor binding SET domain protein 2 (NSD2) in an isogenic RCH-ACV NSD2 p.E1099K mutant (9B) (AID 1645876). Also: nearly all actives have a fitted effect of over 70% in size. Also: potency is read from the fitted curve at half-maximal effect.
A short description of assay [4]: Primary qHTS for inhibitors of nuclear receptor binding SET domain protein 2 (NSD2) in an RCH-ACV wild type WT cells (2C) (AID 1645877). Also: nearly all actives have a fitted effect of over 70% in size. Also: potency is read from the fitted curve at half-maximal effect.
In assay [5] the target is Catechol O-methyltransferase (Homo sapiens) (UniProt P21964). Kind of assay: Confirmatory Screen for Target Class Profiling of Small Molecule Inhibitors of Methyltransferases (AID 1745852). As to activity change, negative = inhibition: % is scaled to controls: 0 for no effect and ±100 for the full control effect. The conditions noted are these: MTase-Glo luminescence, SAH detection, recombinant enzyme; measured here: COMT max response; stronger effect = lower value.
The target in assay [6] is Guanidinoacetate N-methyltransferase (Homo sapiens) (UniProt Q14353). Described as above. The following applies: activity change, negative = inhibition: at 57.3 µM (top of the series) unless noted.
Assay [7] concerns the target Nicotinamide N-methyltransferase (Homo sapiens) (UniProt P40261). The description is as above. The following applies: MTase-Glo luminescence, SAH detection, recombinant enzyme; measured here: NNMT max response; stronger effect = lower value.
In assay [8] the target is Phenylethanolamine N-methyltransferase (Homo sapiens) (UniProt P11086). The description is as above. The conditions noted are these: MTase-Glo luminescence, SAH detection, recombinant enzyme; measured here: PNMT max response; stronger effect = lower value.
The subject of assay [9] is KB-3-1. The assay can be described thus: Cytotoxic Profiling of Annotated Libraries Using Quantitative High-Throughput Screening (AID 1296008). Also: nearly all actives have a fitted effect of over 60% in size. As to max response: % is scaled to controls: 0 for no effect and ±100 for the full control effect. The conditions noted are these: Five cell lines viability, CellTiter-Glo ATP luminescence, 48-72 h; max response: stronger effect = lower value. In a few lines:
(§1)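 Cells exposed to compounds for 48 or 72 hr at 37 degrees Celsius. Viability read as ATP-coupled luminescence with CellTiter-Glo after 10 min at room temperature.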

Assay [10] concerns HACAT. Kind of assay: qHTS assay to identify novel small-molecules to repurpose for Merkel cell carcinoma treatment (AID 1296009). Also: nearly all actives have a fitted effect of over 60% in size. The following applies: MCC and control cell lines, CellTiter-Glo viability, 72 h; at 44.8 µM (top of the series) unless noted. In a few lines:
(§2)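 Cells were incubated with compound for 72 hr at 37 degree celsius before CellTiter-Glo addition. Luminescence was normalized with no-cell wells as full cytotoxicity and DMSO as baseline.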

Assay [11] in a line: P-glycoprotein substrates identified in KB-3-1 adenocarcinoma cell line, qHTS therapeutic library screen (AID 1346986). Also: nearly all actives have a fitted effect of over 60% in size. In a few lines:
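Compounds were tested in dose-response against KB-3-1 and KB-8-5-11 cells at 37 degree C for 72 h, and viability was measured by luminescence. AC50 values came from curve fitting with class-based activity calls.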

The test system of assay [12] is HeLa. Kind of assay: Primary qHTS to identify gynecologic anti-cancer compounds using libraries of approved drugs and bioactive compounds (AID 1345084). Also: % is scaled to controls: 0 for no effect and ±100 for the full control effect; nearly all actives have a fitted effect of over 55% in size. The following applies: Gynecologic cancer cell panel viability, ATPlite luminescence, 48 h; series mostly up to 57.5 µM. The method in brief:
(§3)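 In this quantitative HTS, cell killing is estimated from loss of ATP-dependent luciferase light. Cells see five compound concentrations over a 48 h exposure.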

Assay [13] deals with Cytochrome P450 2D6 (Homo sapiens) (UniProt P10635). Kind of assay: Cytochrome P450 family 2 subfamily D member 6 (CYP2D6) small molecule antagonists: luciferase biochemical (cell-free) qHTS assay (AID 1645840; active = well fitted curve in the direction sought with a large enough effect in the repeat runs; an effect the other way counts as inactive or inconclusive; also: nearly all actives have a fitted effect of over 55% in size; also: potency is read from the fitted curve at half-maximal effect). The method in brief: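 P450-Glo luminescent screen: recombinant CYP2D6 enzyme–proluciferin substrate mix preincubated with compound 10 min at room temperature, then NADPH regeneration added for 1 h at room temperature. Detection reagent added for 20 min; luciferin light read as relative luminescence units.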

Assay [14] deals with SKOV3. Kind of assay: Primary qHTS to identify gynecologic anti-cancer compounds using libraries of approved drugs and bioactive compounds (AID 1345084). Also: % is scaled to controls: 0 for no effect and ±100 for the full control effect; nearly all actives have a fitted effect of over 55% in size. The following applies: Gynecologic cancer cell panel viability, ATPlite luminescence, 48 h; series mostly up to 57.5 µM. In a few lines:
as §3

For assay [15], the target named is Cytochrome P450 2C9 (Homo sapiens) (UniProt P11712). The assay can be described thus: Cytochrome P450 family 2 subfamily C member 9 (CYP2C9) small molecule antagonists: luciferase biochemical (cell-free) qHTS assay (AID 1645842; active = well fitted curve in the direction sought with a large enough effect in the repeat runs; an effect the other way counts as inactive or inconclusive; also: potency is read from the fitted curve at half-maximal effect; nearly all actives have a fitted effect of over 55% in size). The method in brief: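 Luminescence, after 20 min with luciferin detection reagent, reflected CYP2C9 turnover during a 1 h NADPH-driven reaction at 37C. Enzyme-substrate mix contained 0.4% bovine serum albumin and was preincubated with compound 10 min at room temperature.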

The subject of assay [16] is NIH3T3. The assay can be described thus: qHTS assay to identify novel small-molecules to repurpose for Merkel cell carcinoma treatment (AID 1296009). Also: nearly all actives have a fitted effect of over 60% in size. The following applies: MCC and control cell lines, CellTiter-Glo viability, 72 h; at 44.8 µM (top of the series) unless noted. The method in brief:
as §2

For assay [17], the system named is HEK293. Kind of assay: Cytotoxic Profiling of Annotated Libraries Using Quantitative High-Throughput Screening (AID 1296008). Also: nearly all actives have a fitted effect of over 60% in size. As to max response: % is scaled to controls: 0 for no effect and ±100 for the full control effect. The conditions noted are these: Five cell lines viability, CellTiter-Glo ATP luminescence, 48-72 h; max response: stronger effect = lower value. The method in brief: as §1

We go through ten compounds from PubChem BioAssay (NCATS).

Inconclusive results are not listed. The source made the active and inactive calls. Unless noted, calls follow the shape of the dose curve; as a rule, active = well fitted curve in the direction sought with a large enough effect; inconclusive = small, poorly fitted or top-dose-only effect, or another doubt; inactive = no such curve, though single readings can be large; an effect the other way counts as inactive or inconclusive. Where a SMILES comes first, the peptide text is derived from it. [ ]: non-standard residue; d: D form. ξ: configuration not given here. ξLac(3-iPr) = CC(C)CC(O)C(=O)O; NMeV = CN[CH](C(=O)O)C(C)C; NMeA = CN[CH](C)C(=O)O; βAla = NCCC(=O)O

Sequence of Cytochrome P450 2D6 (Homo sapiens) (P10635 whole entry, looked up): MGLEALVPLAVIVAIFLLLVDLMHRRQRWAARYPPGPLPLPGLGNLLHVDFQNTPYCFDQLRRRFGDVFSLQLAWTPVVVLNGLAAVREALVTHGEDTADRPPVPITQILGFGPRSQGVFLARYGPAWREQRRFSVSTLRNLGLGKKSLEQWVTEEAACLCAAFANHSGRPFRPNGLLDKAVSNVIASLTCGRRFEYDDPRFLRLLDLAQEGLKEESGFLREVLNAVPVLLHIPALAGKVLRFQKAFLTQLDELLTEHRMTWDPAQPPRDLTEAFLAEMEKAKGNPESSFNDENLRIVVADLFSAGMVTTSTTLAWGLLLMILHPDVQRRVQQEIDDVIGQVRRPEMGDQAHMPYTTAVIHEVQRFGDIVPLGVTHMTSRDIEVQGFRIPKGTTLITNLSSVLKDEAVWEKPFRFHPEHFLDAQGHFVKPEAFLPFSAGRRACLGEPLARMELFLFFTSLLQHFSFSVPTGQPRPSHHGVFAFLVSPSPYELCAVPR
Sequence of Catechol O-methyltransferase (Homo sapiens) (P21964 whole entry, looked up): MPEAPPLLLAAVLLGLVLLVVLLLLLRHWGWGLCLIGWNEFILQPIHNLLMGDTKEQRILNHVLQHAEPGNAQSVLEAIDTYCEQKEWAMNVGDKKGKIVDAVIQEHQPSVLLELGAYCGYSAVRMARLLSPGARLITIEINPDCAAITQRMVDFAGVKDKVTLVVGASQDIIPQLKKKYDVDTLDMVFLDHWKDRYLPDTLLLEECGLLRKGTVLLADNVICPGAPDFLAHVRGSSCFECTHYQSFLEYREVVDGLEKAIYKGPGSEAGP
Sequence of Nicotinamide N-methyltransferase (Homo sapiens) (P40261 whole entry, looked up): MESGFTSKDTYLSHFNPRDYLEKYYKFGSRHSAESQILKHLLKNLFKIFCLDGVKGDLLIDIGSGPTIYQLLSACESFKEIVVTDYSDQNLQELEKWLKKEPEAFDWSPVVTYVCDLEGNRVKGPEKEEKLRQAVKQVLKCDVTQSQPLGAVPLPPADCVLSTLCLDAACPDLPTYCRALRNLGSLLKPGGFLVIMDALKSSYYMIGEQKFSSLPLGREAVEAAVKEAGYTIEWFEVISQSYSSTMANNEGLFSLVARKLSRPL
Sequence of Phenylethanolamine N-methyltransferase (Homo sapiens) (P11086 whole entry, looked up): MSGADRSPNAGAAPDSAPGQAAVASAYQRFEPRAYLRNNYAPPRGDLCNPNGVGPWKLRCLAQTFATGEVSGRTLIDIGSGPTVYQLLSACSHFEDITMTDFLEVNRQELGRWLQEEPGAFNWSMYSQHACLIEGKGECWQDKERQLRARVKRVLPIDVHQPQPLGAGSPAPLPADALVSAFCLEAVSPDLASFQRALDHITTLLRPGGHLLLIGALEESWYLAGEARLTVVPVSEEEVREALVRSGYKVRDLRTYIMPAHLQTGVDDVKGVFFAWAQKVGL
Sequence of Cytochrome P450 2C9 (Homo sapiens) (P11712 whole entry, looked up): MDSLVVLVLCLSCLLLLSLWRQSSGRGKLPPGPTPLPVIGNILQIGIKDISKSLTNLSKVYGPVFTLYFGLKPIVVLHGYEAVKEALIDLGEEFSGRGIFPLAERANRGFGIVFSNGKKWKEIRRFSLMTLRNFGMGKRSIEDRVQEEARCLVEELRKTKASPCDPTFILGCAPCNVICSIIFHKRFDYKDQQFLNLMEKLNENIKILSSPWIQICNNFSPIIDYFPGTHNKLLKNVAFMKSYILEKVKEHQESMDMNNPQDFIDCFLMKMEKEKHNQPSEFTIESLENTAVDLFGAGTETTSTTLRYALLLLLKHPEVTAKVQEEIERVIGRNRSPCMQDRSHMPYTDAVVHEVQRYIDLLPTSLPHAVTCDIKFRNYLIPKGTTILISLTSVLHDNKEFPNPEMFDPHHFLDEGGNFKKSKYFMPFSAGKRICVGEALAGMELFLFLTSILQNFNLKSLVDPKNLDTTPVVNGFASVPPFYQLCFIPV

For `CCOC(=O)c1ccnc2cc(C(OCCN3CCCCC3)c3ccccc3Cl)sc12` (configuration not stated), the Potency entry in assay [1] and in [2] was “inactive” throughout. For the same compound, the Potency in assay [3] was 23 µM (active); in assay [4], 20.5 µM (active). Further, the activity is -1.68% in assay [5], -18.4% in assay [7] and -4.81% in [8]. The activity change, negative = inhibition in assay [6] is 9.58%. For the same compound, the max response in assay [9] is 5.4% (inactive). Moreover, in assay [10], the outcome was “inactive”.
For `Cc1cccc(NC(=O)c2ccc(C(F)(F)F)cc2C(=O)O)n1`, the Potency entry in assay [11], in assay [1], in [2], in assay [3] and in assay [4] was “inactive” in each case. For the same compound, the outcome in assay [9] and in assay [10] was “inactive” throughout.
For `COC[C@]12CN(C)C3C4[C@H](OC)[C@H]1C3(C(OC)C[C@H]2O)[C@H]1C[C@@]2(O)[C@H](OC(=O)c3ccccc3)[C@@H]1[C@]4(O)[C@@H](O)[C@@H]2OC` (some centres not stated), the Potency result in assay [3] and in [4] was “inactive” in each case. In addition, in assay [9], the max response was -0.453% (inactive).
Take `CCC(C)C1NC(=O)C2CCCN2C(=O)C(CC(C)C)OC(=O)CCNC(=O)C(C)N(C)C(=O)C(C(C)C)N(C)C1=O` (configuration not stated) (cyclo([ξLac(3-iPr)]PI[NMeV][NMeA][βAla]); configuration not given here): the Potency entry in assay [1] and in assay [12] was “inactive” each time. The Potency was 2.71 µM (active) in [3] and 1.92 µM (active) in assay [4].
As for `CCOC(=O)C1(CCc2ccccc2)CCN(Cc2ccc(NC(C)=O)cc2)CC1`, the Potency in assay [13] was 2.13 µM (active). In [9], the max response is -17.7% (inactive). The Potency entry in assay [12] and in [14] was “inactive” throughout.
As to `CCCCCn1cc(C(=O)C2C(C)(C)C2(C)C)c2ccccc21`, the Potency result in [1], in [13], in assay [3] and in [12] was “inactive” throughout. Besides, the Potency in assay [15] is 10.7 µM (active). Also, the max response in [9] is 5.27% (inactive). For the same compound, the outcome in assay [10] is “inactive”.
Consider `CC(C)OC(=O)c1ccnc2cc(C(OCCN3CCCCC3)c3ccccc3Cl)sc12` (configuration not stated), for which the Potency entry in assay [2], in assay [12] and in assay [14] was “inactive” throughout. Further, the Potency was 14.5 µM (active) in assay [3] and 18.3 µM (active) in [4]. For the same compound, the results for the activity in assay [5], in assay [7] and in assay [8] were 3.41%, -30.3% and -6.38%, respectively. Besides, in [6], the activity change, negative = inhibition amounted to 8.86%. Further, the outcome in assay [10] was “inactive”.
In the case of `CC(=O)O[C@H]1C(=O)[C@]2(C)C(O)C[C@H]3OC[C@@]3(OC(C)=O)[C@H]2[C@H](OC(=O)c2ccccc2)[C@]2(O)C[C@H](O)C(C)=C1C2(C)C` (some centres not stated), the Potency result in assay [2], in [12] and in assay [14] was “inactive” each time. Besides, in [4], the Potency is 5.41 µM (active).
As to `C/C=C(\C)C(=O)O[C@@H]1[C@@H](C)[C@]2(O)C3C=C(C)C(=O)[C@@]3(O)CC(CO)=C[C@H]2C2C(C)(C)[C@@]21OC(=O)C(C)CC` (some centres not stated), the Potency result in assay [11], in assay [1], in assay [2], in assay [12] and in [14] was “inactive” each time. For the same compound, in [9], the outcome is “inactive”. In addition, the outcome in assay [10] and in [16] was “inactive [at 17.4 µM]” each time.
For `CN(CC[C@H](N)CC(=O)N[C@H]1C=C[C@@H](n2ccc(N)nc2=O)O[C@@H]1C(=O)O)C(=N)N`, the activity change, negative = viability loss in [3] was -2.6% [at 9.23 µM] (inactive). In assay [4], the activity change, negative = cell killing was 0.799% [at 9.23 µM] (inactive). In addition, the outcome in assay [17] is “inactive”. For the same compound, in assay [10], the outcome is “inactive [at 9.27 µM]”. Moreover, in assay [12], the activity change, negative = cytotoxicity is 9.86% [at 11.6 µM] (inactive).
